Source: the antibiotic and cytotoxicity screens of Wong et al. (2023)
Hit rate of the full screen: of about 39,000 compounds, about 500 (1.3%) were called active. This excerpt belongs to a sample that is enriched for actives.

system: S. aureus RN4220; experiment: growth inhibition call (relative growth <= 0.2); settings: 50 µM

Row | SMILES | growth inhibition call
1 | Cc1ccc(S(=O)(=O)N(C)C[C@@H]2OCCCC[C@H](C)Oc3ccc(NC(=O)C4CCCCC4)cc3C(=O)N([C@@H](C)CO)C[C@@H]2C)cc1 | inactive
2 | COc1cc(-c2cc(=O)c3c(=O)cc(-c4ccc(O)c(OC)c4)n(CCc4ccccc4)c3s2)ccc1O | inactive
3 | O=C(CN1CCOCC1)N[C@H]1CC[C@H](CCNS(=O)(=O)c2ccccc2F)O[C@H]1CO | inactive
4 | CN1CCN(CC(=O)N2c3ccccc3C(=O)Nc3cccnc32)CC1.Cl.Cl | inactive
5 | COc1ccc(S(=O)(=O)N(C)C[C@@H]2Oc3ccc(NS(C)(=O)=O)cc3C(=O)N([C@H](C)CO)C[C@@H]2C)cc1 | inactive
6 | O=C(OCc1ccccc1)c1cccnc1 | inactive
7 | COc1ccc(CN(C)C[C@H]2OCCCC[C@H](C)Oc3ccc(NC(=O)c4ccccc4)cc3C(=O)N([C@@H](C)CO)C[C@@H]2C)cc1 | inactive
8 | C[C@@H]1CN([C@@H](C)CO)C(=O)c2cccc(NC(=O)Nc3ccccc3)c2O[C@@H]1CN(C)C(=O)Nc1ccc(C(F)(F)F)cc1 | inactive
9 | C[C@@H]1CN([C@H](C)CO)C(=O)c2c(c3ccccc3n2C)-c2ccccc2CO[C@@H]1CN(C)Cc1ccc(C(=O)O)cc1 | inactive
10 | C[C@H](CO)N1C[C@H](C)[C@@H](CN(C)Cc2ccc(C(F)(F)F)cc2)OCCCC[C@H](C)Oc2ccc(NS(=O)(=O)c3cn(C)cn3)cc2C1=O | inactive
11 | C[C@@H]1CCCCO[C@@H](CN(C)Cc2ccccc2)[C@H](C)CN([C@H](C)CO)C(=O)c2cc(NC(=O)Nc3ccccc3)ccc2O1 | inactive
12 | Cn1cnc(CCNC(=O)C[C@@H]2CC[C@H]3[C@@H](COC[C@H](O)CN3C(=O)Nc3ccc(Cl)cc3)O2)c1 | inactive
13 | CN1CCC(=C2c3ccccc3Sc3ccccc32)CC1.O=C(O)C=CC(=O)O | inactive
14 | C[C@@H]1CN([C@H](C)CO)C(=O)Cc2cc(NC(=O)CCN3CCOCC3)ccc2O[C@@H]1CN(C)C(=O)Nc1ccc2c(c1)OCO2 | inactive
15 | CC1(C)SC2C(NC(=O)COc3ccccc3)C(=O)N2C1C(=O)[O-].[K+] (stereo not drawn) | active
16 | c1ccc(CCNc2ccnc3cc4ccccc4cc23)cc1 | active
17 | CCn1cc(C(=O)N2CCN(C)CC2)c(=O)c2cc(S(=O)(=O)N(C)C)ccc21 | inactive
18 | NC(=O)N1C(=O)[C@H]2[C@H](C1=O)[C@H]1C=C(CCCO)[C@@H]2[C@H](c2ccc(CN3CCCC3)cc2)N1Cc1sc2ccccc2c1Cl | inactive
19 | C(=N\C1CCCCCCCCCCC1)/c1ccco1 | inactive
20 | C[C@H]1CN([C@@H](C)CO)C(=O)CCCn2cc(nn2)CO[C@@H]1CN(C)C(=O)Nc1cccc(C(F)(F)F)c1 | inactive
21 | Cc1noc(C)c1NC(=O)Nc1ccc2c(c1)C(=O)N([C@H](C)CO)C[C@@H](C)[C@@H](CN(C)C(=O)C1CCCCC1)OCCCC[C@@H](C)O2 | inactive
22 | COc1ccc(NC(=O)N(C)C[C@@H]2OCCCC[C@H](C)Oc3ccc(NC(=O)Nc4ccc5c(c4)OCO5)cc3C(=O)N([C@@H](C)CO)C[C@@H]2C)cc1 | inactive
23 | COc1ccc(S(=O)(=O)N(C)C[C@@H]2Oc3ccc(NC(=O)Nc4cccc5ccccc45)cc3C(=O)N([C@@H](C)CO)C[C@@H]2C)cc1 | inactive

Row | SMILES | growth inhibition call
24 | Cc1ccc(S(=O)(=O)Nc2cccc3c2O[C@@H](CN(C)CC2CC2)[C@@H](C)CN([C@H](C)CO)C3=O)cc1 | inactive
25 | C[C@H]1CN([C@@H](C)CO)S(=O)(=O)c2ccc(C#Cc3ccccc3)cc2O[C@H]1CN(C)C(=O)CN(C)C | active
26 | Cc1cc(-c2nnc(N)o2)nn1C | inactive
27 | O=C(C[C@@H]1CC[C@H]2[C@@H](COC[C@@H](O)CN2C(=O)Nc2cccc(F)c2)O1)NCCCN1CCOCC1 | inactive
28 | COc1ccc(NC(=O)N(C)C[C@H]2Oc3ncc(C#C[C@@H](C)O)cc3C(=O)N([C@@H](C)CO)C[C@H]2C)cc1 | inactive
29 | C[C@@H]1CCCCO[C@@H](CN(C)S(=O)(=O)c2cccs2)[C@H](C)CN([C@H](C)CO)C(=O)c2cc(NC(=O)c3ccccc3)ccc2O1 | inactive
30 | Oc1ccc(O)cc1 | inactive
31 | CN(C)[C@@H]1C(=O)[C@@H](C(=O)NCNCCCC[C@H](N)C(=O)O)C(=O)[C@@]2(O)C(=O)[C@@H]3C(=O)c4c(O)cccc4[C@@](C)(O)[C@H]3C[C@@H]12 | inactive
32 | Cc1noc(C)c1S(=O)(=O)N(C)C[C@H]1OCCCC[C@@H](C)Oc2ccc(NC(=O)Nc3ccc(F)cc3)cc2C(=O)N([C@@H](C)CO)C[C@@H]1C | inactive
33 | C[C@@H]1CN([C@H](C)CO)C(=O)CCCn2cc(nn2)CO[C@H]1CN(C)C(=O)Nc1ccc(C(F)(F)F)cc1 | active
34 | C[C@@H]1CN([C@@H](C)CO)S(=O)(=O)c2ccc(C#CCN(C)C)cc2O[C@@H]1CN(C)S(C)(=O)=O | inactive
35 | COc1ccc2c3c([nH]c2c1)[C@H](CO)N(C[C@]13CN(CCc2ccccc2)C1)C(=O)CN1CCOCC1 | inactive
36 | C[C@@H]1CN([C@@H](C)CO)C(=O)c2cc(NC(=O)CCN3CCOCC3)ccc2O[C@@H]1CN(C)C(=O)Nc1ccccc1 | inactive
37 | CO[C@@H](CN(C)S(=O)(=O)c1cn(C)cn1)[C@H](C)CN(C(=O)Nc1ccc(C(F)(F)F)cc1)[C@@H](C)CO | active
38 | CCN1CCN(C(=O)NC(C(=O)NC2C(=O)N3C(C(=O)O)=C(CSc4nnnn4C)CSC23)c2ccc(O)cc2)C(=O)C1=O (stereo not drawn) | active
39 | CC(=O)NCC1CN(c2ccc(N3CCOCC3)c(F)c2)C(=O)O1 (stereo not drawn) | active
40 | C[C@@H]1CN([C@H](C)CO)C(=O)c2cccc(NS(=O)(=O)c3ccccc3)c2O[C@@H]1CN(C)Cc1ccncc1 | inactive
41 | C[C@@H]1CN([C@@H](C)CO)C(=O)c2cc(NC(=O)C3CCCCC3)ccc2O[C@@H](C)CCCCO[C@H]1CN(C)C(=O)c1ccccc1 | inactive
42 | C[C@H](CO)N1C[C@H](C)[C@@H](CN(C)S(=O)(=O)c2cn(C)cn2)Oc2ccc(NC(=O)NC3CCCCC3)cc2CC1=O | inactive
43 | O=C([O-])CCC(=O)OCC(NC(=O)C(Cl)Cl)C(O)c1ccc([N+](=O)[O-])cc1.[Na+] (stereo not drawn) | inactive
44 | CCC[C@@H]1C[C@@H](C(=O)N[C@@H]([C@H]2O[C@H](SC)[C@H](O)[C@@H](O)[C@H]2O)[C@@H](C)O)N(C)C1 | active
45 | C[C@@H]1CN([C@@H](C)CO)C(=O)Cc2cc(NS(=O)(=O)c3cn(C)cn3)ccc2O[C@H]1CN(C)Cc1ccc(C(=O)Nc2ccccc2N)cc1 | inactive
46 | C[C@H](CO)N1C[C@H](C)[C@@H](CN(C)C(=O)Cc2ccncc2)Oc2ncc(C#Cc3ccccc3F)cc2C1=O | inactive

Row | SMILES | growth inhibition call
47 | Cc1onc(-c2ccccc2)c1C(=O)NC1C(=O)N2C1SC(C)(C)C2C(=O)[O-].[Na+] (stereo not drawn) | active
48 | O=C(C[C@H]1C[C@@H]2c3cc(NS(=O)(=O)c4ccc(F)cc4)ccc3O[C@@H]2[C@H](CO)O1)NCc1cccc(F)c1 | inactive
49 | COCC(=O)Nc1ccc2c(c1)C(=O)N(C)[C@@H]1CC[C@@H](CC(=O)N3CCc4ccccc4C3)O[C@H]1CO2 | inactive
50 | C=CCc1ccc(O[C@@H]2O[C@H](CO[C@@H]3O[C@@H](C)[C@H](O)[C@@H](O)[C@H]3O)[C@@H](O)[C@H](O)[C@H]2O)c(O)c1 | inactive
51 | CC1=C(C(=O)O)N2C(=O)[C@@H](NC(=O)[C@H](N)C3=CCC=CC3)[C@H]2SC1 | inactive
52 | O=C(NCCO)c1nc(NCCO)c2ccccc2n1 | inactive
53 | COc1ccccc1CNC(=O)C[C@H]1CC[C@@H]2[C@H](COC[C@@H](O)CN2C(=O)Nc2ccc(Cl)cc2)O1 | active
54 | CO[C@H]1CN(C)C(=O)c2ccc(NS(C)(=O)=O)cc2OC[C@H](C)N(C(=O)c2ccc3c(c2)OCO3)C[C@@H]1C | inactive
55 | CO[C@H](CN(C)S(=O)(=O)c1cn(C)cn1)[C@@H](C)CN(C(=O)Nc1ccc(C(F)(F)F)cc1)[C@@H](C)CO | active
56 | CC1(C)SC2C(NC(=O)Cc3ccccc3)C(=O)N2C1C(=O)[O-].[K+] (stereo not drawn) | active
57 | COc1ccc(S(=O)(=O)Nc2ccc3c(c2)C(=O)N([C@H](C)CO)C[C@@H](C)[C@H](CN(C)Cc2ccc(Cl)c(Cl)c2)OCCCC[C@H](C)O3)cc1 | inactive
58 | C[C@H]1CCCCO[C@H](CN(C)C(=O)Cc2ccccc2)[C@@H](C)CN([C@@H](C)CO)C(=O)c2cc(NC(=O)Nc3ccc(F)cc3)ccc2O1 | inactive
59 | CN[C@H]1CN(c2ccc3c(=O)c(C(=O)O)cn(-c4nccs4)c3n2)C[C@@H]1OC | inactive
60 | CN1CCN(C(=O)C[C@H]2CC[C@@H]3[C@H](COc4ccc(NC(=O)c5cscn5)cc4C(=O)N3C)O2)CC1 | inactive
61 | C[C@H](CO)N1C[C@H](C)[C@@H](CN(C)C(=O)Nc2cccc(C(F)(F)F)c2)OCc2cnnn2CCCC1=O | inactive
62 | C[C@@H]1CCCCO[C@@H](CN(C)Cc2ccc(Cl)c(Cl)c2)[C@@H](C)CN([C@H](C)CO)C(=O)c2cc(NC(=O)C3CCCCC3)ccc2O1 | inactive
63 | C[C@H](CO)N1C[C@H](C)[C@H](CN(C)C(=O)Nc2ccc(C(F)(F)F)cc2)Oc2c(NC(=O)C3CCCCC3)cccc2C1=O | inactive
64 | Cc1ccc(-n2cnc3cc(NCc4cccs4)ccc32)cc1 | inactive
65 | O=C(Nc1cc(Cl)ccc1Cl)c1cc(Cl)ccc1NS(=O)(=O)c1ccc(Cl)c([N+](=O)[O-])c1 | active
66 | c1n[nH]nc1SSc1cn[nH]n1 | active
67 | O=C(NC1CC1)[C@@H]1c2ccccc2C(=O)N(Cc2cc(F)cc(C(F)(F)F)c2)[C@H]1c1ccc(CO)cc1 | inactive
68 | CN(C)[C@@H]1C(=O)[C@@H](C(N)=O)C(=O)[C@@]2(O)C(=O)[C@H]3C(=O)c4c(O)ccc(Cl)c4[C@@H](O)[C@H]3C[C@@H]12 | active
